PubChem BioAssay (NCATS)
Where “and” joins values, the source holds several entries; their conditions need not be identical. Identical values can stand only once. Unmarked numbers belong to inactive results. Inconclusive results are not listed. Calls of active or inactive are those of the source. Unless noted, the call rests on the fitted dose curve; in most records, active means well fitted curve in either direction with a large enough effect (not every such curve was filed as active); inconclusive means small, poorly fitted or top-dose-only effect, or another doubt; inactive means flat fitted curve, though single readings scatter.

Columns and labels:
[1] = Stat Signaling Pathway (AID 446); conditions: ME-180 (cervical carcinoma) SIE beta-lactamase reporter, IL-6 stimulated, 5 h; at 38 µM (top of the series) unless noted;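 further: ME-180 cervical cancer cells given 40 pM IL-6 alongside compound; SIE-controlled beta-lactamase reporter measured as 460/530 nm FRET emission ratio; on the % scale 0 is the no-effect control and ±100 the full control effect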
Outline: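 Normalization used AC90 stimulation (300 pM IL-6) and AC90 inhibition (125 nM pan-JAK inhibitor at 40 pM IL-6). The underlying signal is SIE-driven beta-lactamase in ME-180 cells after 5 h IL-6 exposure with compound.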

[2] = target: Glucocorticoid receptor (Homo sapiens) (UniProt P04150); test: GR-GFP Redistribution (AID 450;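 active means compounds whose dose series gives a full or clear partial fitted curve of increased nuclear translocation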; further: potency means the concentration at half of the fitted maximal effect); conditions: U2OS GR-GFP nuclear translocation, laser cytometry, 2 h
[3] = target: Mitogen-activated protein kinase 10 (Mus musculus) (UniProt Q61831); test: JNK3 AlphaScreen Assay (AID 530);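 further: kinase came from lysate of stimulated human HepG2 cells; signal reports phosphorylation of biotinylated GST-cJun 1-79 at Ser73 with 10 µM ATP; on the % scale 0 is the no-effect control and ±100 the full control effect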
Outline: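 qHTS titrations with 15 min compound pre-incubation before adding ATP (10 uM final). Read-out: AlphaScreen of Ser73-phosphorylated biotin-GST-cJun using HepG2 lysate JNK3 activated by IL-1β and TNFα.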

[4] = target: Glucocorticoid receptor (Homo sapiens) (UniProt P04150); test: GR-EFC Redistribution (AID 451; calls by dose curve; further: potency means the concentration at half of the fitted maximal effect); conditions: CHO-K1 GR-EFC translocation, beta-gal luminescence, 2 h
Outline: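 Translocation of GR-ED fusion to nuclear EA restores b-gal, read by luminescence after 1 h room-temperature detection. Engineered CHO-K1 biosensor cells, 1,000/well, exposed 2 h at 37 C to titrations up to 46 uM final.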

[5] = Cell Viability - N2a (AID 540; active means well fitted curve in the direction sought with a large enough effect; an effect the other way counts as inactive or inconclusive;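 further: plate controls were DMSO alone for no effect and tamoxifen control for full effect; nearly all actives have a fitted effect of over 45% in size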)
Outline: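 CellTiter-Glo ATP luminescence, read 20 min after reagent at room temperature, reported viability following 40 h compound treatment at 37 °C. N2a mouse neuroblastoma cells seeded 1500/well; Hill equation gave AC50.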

[6] = Cell Viability - NIH 3T3 (AID 541; active means well fitted curve in the direction sought with a large enough effect; an effect the other way counts as inactive or inconclusive;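 further: plate controls were DMSO alone for no effect and tamoxifen positive control for full effect; nearly all actives have a fitted effect of over 25% in size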)
Outline: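 Intracellular ATP (CellTiter-Glo luminescence, 20 min at room temperature) measured after 40 hr compound exposure at 37 °C of 1000 NIH 3T3 mouse fibroblasts/well in complete medium; AC50 derived by Hill-equation modelling of qHTS concentration-response curves.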

[7] = Cell Viability - HUV-EC-C (AID 542; active means well fitted curve in the direction sought with a large enough effect; an effect the other way counts as inactive or inconclusive; further: on the % scale 0 is the no-effect control and ±100 the full control effect; nearly all actives have a fitted effect of over 35% in size)
Outline: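 CellTiter-Glo luminescence measured ATP loss in HUV-EC-C cells (1000/well) after 40 hr compound exposure at 37 °C, in complete culture medium. Concentration-response data were Hill-fitted to give AC50.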

[8] = Cell Viability - H-4-II-E (AID 543; active means well fitted curve in the direction sought with a large enough effect; an effect the other way counts as inactive or inconclusive; further: on the % scale 0 is the no-effect control and ±100 the full control effect; nearly all actives have a fitted effect of over 35% in size)
Outline: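 CellTiter-Glo luminescence (intracellular ATP) measured after 40 h compound exposure at 37 °C in H-4-II-E rat hepatoma cells seeded at 1500/well. Values are AC50s fitted with the standard Hill equation.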

[9] = Cell Viability - SH-SY5Y (AID 544; active means well fitted curve in the direction sought with a large enough effect; an effect the other way counts as inactive or inconclusive;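 further: 0% = DMSO alone and -100% = 100 µM tamoxifen; nearly all actives have a fitted effect of over 55% in size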)
Text: (§1) NIH Chemical Genomics Center [NCGC]
(§2) NIH Molecular Libraries Screening Centers Network [MLSCN]
(§3) National Institutes of Environmental Health Sciences [NIEHS]
(§4) National Toxicology Program [NTP]
We have developed a 1536-well cell-based assay for quantitative high throughput screening (qHTS) against a number of cell lines to determine in vitro cytotoxicity of small molecules. This particular assay uses the SH-SY5Y cell line which is derived from human neuroblastoma.
(§5) NCGC Assay Protocol Summary:
The CellTiter-Glo luminescent cell viability assay (Promega) is a homogeneous method to measure the number of viable cells in culture. The end point readout of this assay is based on quantitation of intracellular ATP, an indicator of metabolic activity, using the luciferase reaction. Luciferase catalyzes the oxidation of beetle Luciferin to oxyluciferin and light in the presence of ATP. […]
(§6) Using the CellTiter-Glo luminescent cell viability assay, the amount of cellular ATP was measured in the SH-SY5Y cell line with complete culture medium following compound treatment for 40 hours. […] Library compounds were measured for their ability to cause acute toxicity in the cell line, as reflected by a decrease in intracellular ATP levels, in a concentration-dependent manner. […] AC50 values were determined from concentration-response data modeled with the standard Hill equation. […]
(§7) 8. Detection; Luminescence; Viewlux plate reader […]

[10] = Cell Viability - Renal Proximal Tubule (AID 545; active means well fitted curve in the direction sought with a large enough effect; an effect the other way counts as inactive or inconclusive;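 further: 0% = DMSO only and -100% = 100 µM tamoxifen; nearly all actives have a fitted effect of over 40% in size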)
Text: as §1, §2, §3, §4
We have developed a 1536-well cell-based assay for quantitative high throughput screening (qHTS) against a number of cell lines to determine in vitro cytotoxicity of small molecules. This particular assay uses the renal proximal tubule cells which are derived from normal kidney cells freshly isolated from rat.
as §5
The CellTiter-Glo luminescent cell viability assay (Promega) is a homogeneous method to measure the number of viable cells in culture. The end point readout of this assay is based on quantitation of intracellular ATP, an indicator of metabolic activity, using the luciferase reaction. […]
as §6, with “renal proximal tubule cells” for “SH-SY5Y cell line”
as §7

Glucocorticoid receptor (Homo sapiens), sequence (P04150 whole entry, looked up, the tested form may be a part): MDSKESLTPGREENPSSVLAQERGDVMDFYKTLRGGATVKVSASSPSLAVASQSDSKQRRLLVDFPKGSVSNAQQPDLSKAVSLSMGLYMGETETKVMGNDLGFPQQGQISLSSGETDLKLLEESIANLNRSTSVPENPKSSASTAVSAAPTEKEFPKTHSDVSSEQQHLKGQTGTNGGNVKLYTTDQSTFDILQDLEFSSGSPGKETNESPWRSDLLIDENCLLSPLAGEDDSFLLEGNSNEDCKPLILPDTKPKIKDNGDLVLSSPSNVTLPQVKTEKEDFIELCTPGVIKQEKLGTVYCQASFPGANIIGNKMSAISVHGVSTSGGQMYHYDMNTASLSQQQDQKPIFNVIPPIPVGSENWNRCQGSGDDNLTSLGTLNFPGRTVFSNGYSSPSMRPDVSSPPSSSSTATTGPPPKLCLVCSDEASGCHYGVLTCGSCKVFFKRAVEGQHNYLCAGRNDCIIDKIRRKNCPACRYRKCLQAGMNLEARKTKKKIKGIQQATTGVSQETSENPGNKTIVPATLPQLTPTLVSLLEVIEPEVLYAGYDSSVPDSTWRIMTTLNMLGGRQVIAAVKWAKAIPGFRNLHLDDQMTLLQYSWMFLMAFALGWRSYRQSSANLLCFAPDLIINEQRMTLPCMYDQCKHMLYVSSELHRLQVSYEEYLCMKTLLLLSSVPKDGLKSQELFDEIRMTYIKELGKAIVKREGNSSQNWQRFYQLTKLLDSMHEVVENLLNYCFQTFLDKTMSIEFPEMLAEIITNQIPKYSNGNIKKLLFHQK

O=C(O)c1cc2cc(F)ccc2[nH]1
activity, negative = inhibition [1]: -0.809% [at 17.2 µM] | Potency [2]: > 46 µM and > 20.6 µM | outcome [3]: inactive

O=S(=O)(c1cccc2c(Cl)cccc12)N1CCCNCC1
activity, negative = inhibition [1]: -1.55% | Potency [2]: > 46 µM | Potency [4]: > 46 µM | outcome [3]: inactive

NC/C=C\C(=O)O
activity, negative = inhibition [1]: 22.6% and 7.43% | Potency [2]: > 46 µM | Potency [4]: > 46 µM | outcome [3]: inactive

CNC(=O)c1cc2c(cn1)[nH]c1ccccc12
activity, negative = inhibition [1]: 31.1% | Potency [2]: > 46 µM | Potency [4]: > 46 µM | outcome [3]: inactive

NCCS(=O)O
activity, negative = inhibition [1]: -6.03% | Potency [2]: > 46 µM | Potency [4]: > 46 µM | outcome [3]: inactive

CCC(=O)N1CCN(C(=O)c2ccccc2)CC1
activity, negative = inhibition [1]: 2.58% | Potency [2]: > 46 µM | outcome [3]: inactive

O=C(O)Cc1ccc(O)c(O)c1
activity, negative = inhibition [1]: 18.6% | Potency [2]: > 46 µM | Potency [4]: > 46 µM | outcome [3]: inactive

S=C(S)N1CCCC1
activity, negative = inhibition [1]: 7.91% | Potency [2]: > 46 µM | Potency [4]: > 46 µM | outcome [3]: inactive

COc1ccccc1N1CCN(CCCNc2c(C)c(=O)n(C)c(=O)n2C)CC1
activity, negative = inhibition [1]: 0.762% | Potency [2]: > 46 µM | Potency [4]: > 46 µM | outcome [3]: inactive

CC(N)=O
activity, negative = inhibition [1]: 13.9% | Potency [2]: > 46 µM | Potency [4]: > 46 µM | outcome [3]: inactive

Cn1c(=O)[nH]c2ncn(C)c2c1=O
activity, negative = inhibition [1]: 3.46% | Potency [2]: > 46 µM | Potency [4]: > 46 µM | outcome [3]: inactive

NC(=O)c1ccccc1
activity, negative = inhibition [1]: -35.6% | Potency [2]: > 46 µM | Potency [4]: > 46 µM | outcome [3]: inactive | outcome [5]: inactive | outcome [6]: inactive | outcome [7]: inactive | outcome [8]: inactive | outcome [9]: inactive | outcome [10]: inactive

CC(=O)N[C@@H](Cc1c[nH]c2ccccc12)C(=O)OCc1cc(C(F)(F)F)cc(C(F)(F)F)c1
activity, negative = inhibition [1]: 1.93% | Potency [2]: > 46 µM | outcome [3]: inactive

CCSC(=N)N
activity, negative = inhibition [1]: 9.06% | Potency [2]: > 46 µM | outcome [3]: inactive

COCc1nc2c([nH]1)c(=O)n(C)c(=O)n2CC(C)C
activity, negative = inhibition [1]: -22% | Potency [2]: > 46 µM | Potency [4]: > 46 µM | outcome [3]: inactive

CC(C)Cn1c(=O)n(C)c(=O)c2[nH]cnc21
activity, negative = inhibition [1]: -25.6% | Potency [2]: > 46 µM | Potency [4]: > 46 µM | outcome [3]: inactive

CCCc1c(OCCCOc2ccc(OCC(=O)O)cc2)ccc(C(C)=O)c1O
activity, negative = inhibition [1]: 11.2% | Potency [2]: > 46 µM | Potency [4]: > 46 µM | outcome [3]: inactive

O=c1onc2n1-c1cc(Br)ccc1OC2
activity, negative = inhibition [1]: -16.1% | Potency [2]: > 46 µM | outcome [3]: inactive

CCN(CC)CCOC(=O)c1cc(Cl)c(N)cc1OC
activity, negative = inhibition [1]: -0.802% | Potency [2]: > 46 µM | Potency [4]: > 46 µM | outcome [3]: inactive

NC1(C(=O)O)CCCCC1
activity, negative = inhibition [1]: 9.73% | Potency [2]: > 46 µM | Potency [4]: > 46 µM | outcome [3]: inactive

O=c1[nH]ccc2c(O)cccc12
activity, negative = inhibition [1]: -2.82% | Potency [2]: > 46 µM | outcome [3]: inactive

COc1ccc(CCN(C)CCc2ccc(OC)c(OC)c2)cc1OC
activity, negative = inhibition [1]: -14.4% | Potency [2]: > 46 µM | Potency [4]: > 46 µM | outcome [3]: inactive

O=c1[nH]c(=S)[nH]c(-c2ccccc2)c1Cc1c(O)ccc2ccccc12
activity, negative = inhibition [1]: -12.5% [at 7.69 µM] | Potency [2]: > 46 µM | activity change, negative = inhibition [3]: 0.827% [at 11.4 µM]

Cn1ccnc1
activity, negative = inhibition [1]: 8.3% | Potency [2]: > 46 µM | Potency [4]: > 46 µM | outcome [3]: inactive

NC(=Nc1ccccc1)NC(=O)c1nc(Cl)c(N)nc1N
Potency [2]: > 46 µM | Potency [4]: > 46 µM | outcome [3]: inactive

NS(=O)(=O)c1cccc2c1c([N+](=O)[O-])cc1nc(O)c(O)nc12
activity, negative = inhibition [1]: -3.69% | Potency [2]: > 46 µM | outcome [3]: inactive

CN(C)CCCc1cc(C(=O)Nc2ccc(-c3ccncc3)cc2)ccc1O
Potency [2]: > 46 µM | Potency [4]: > 46 µM | outcome [3]: inactive

O=C(O)c1cccnc1C(=O)O
activity, negative = inhibition [1]: -7.1% | outcome [3]: inactive

CCCn1c(=O)c2c(ncn2C)n(CCC)c1=O
activity, negative = inhibition [1]: 28.8% | Potency [4]: > 46 µM

C[C@H](O)C(=O)C1=Nc2c(nc(N)[nH]c2=O)NC1
activity, negative = inhibition [1]: -2.31% | Potency [2]: > 46 µM | outcome [3]: inactive

CCN(c1nc(N)c(C(=O)N=C(N)N)nc1Cl)C(C)C
activity, negative = inhibition [1]: -24.1% | Potency [4]: > 46 µM | outcome [3]: inactive

CNCCNS(=O)(=O)c1cccc2cnccc12
Potency [2]: > 46 µM | Potency [4]: > 46 µM

Cc1nc(N=Nc2cc(S(=O)(=O)O)c3cc([N+](=O)[O-])cc(S(=O)(=O)O)c3c2)c(COP(=O)(O)O)c(C=O)c1O
Potency [2]: > 46 µM | Potency [4]: > 46 µM | outcome [3]: inactive

NC(=O)CNCCC(c1ccccc1)c1ccccc1
Potency [2]: > 46 µM | Potency [4]: > 46 µM

O=C(O)C1=CCNCC1
activity, negative = inhibition [1]: 16.7% | Potency [2]: > 46 µM | outcome [3]: inactive

CCCCOC(=O)NS(=O)(=O)c1sc(CC(C)C)cc1-c1ccc(Cn2c(CC)nc3c(C)cc(C)nc32)cc1
Potency [2]: > 46 µM | Potency [4]: > 46 µM | outcome [3]: inactive

COc1ccc2c(c1)c(CC(=O)O)c(C)n2Cc1ccc(Cl)cc1
Potency [2]: > 46 µM | Potency [4]: > 46 µM

N=C(N)c1ccc(OCCCCCOc2ccc(C(=N)N)cc2)cc1 (tested in a mixture with another compound)
activity, negative = inhibition [1]: -3.59% | Potency [2]: > 46 µM | outcome [3]: inactive

CC(=O)C(C)=O
activity, negative = inhibition [1]: 31.9% | Potency [2]: > 46 µM | outcome [3]: inactive | outcome [5]: inactive | outcome [6]: inactive | outcome [7]: inactive | outcome [8]: inactive | outcome [9]: inactive | outcome [10]: inactive

CCCCCCCCCCCCCCC[C@H](O)[C@H](N)CO
Potency [2]: > 46 µM | Potency [4]: > 46 µM | outcome [3]: inactive

NC[C@@H]1O[C@H](c2ccccc2)Cc2c1ccc(O)c2O
Potency [2]: > 46 µM | Potency [4]: > 46 µM | outcome [3]: inactive

CN(C)S(=O)(=O)c1ccc2c(c1)/C(=C/c1cc3c([nH]1)CCCC3)C(=O)N2
activity, negative = inhibition [1]: -60.7% (active) | Potency [4]: > 46 µM | outcome [3]: inactive

CC[C@H](NC(=O)c1c(C)c(-c2ccccc2)nc2ccccc12)c1ccccc1
Potency [2]: > 46 µM | Potency [4]: > 46 µM | outcome [3]: inactive

CC(C)(CO)Cc1cc(C(C)(C)C)c(O)c(C(C)(C)C)c1
activity, negative = inhibition [1]: -24.1% | Potency [2]: > 46 µM | outcome [3]: inactive

COc1cc(/C=C(\C#N)C(=O)c2ccc(O)c(O)c2)cc(I)c1O
Potency [2]: > 46 µM | Potency [4]: > 46 µM
